Most compounds without a hit are left out; they make up all but 6.5% or so of the library.
VACV Venus inh: vaccinia inhibition (Venus reporter); Vaccinia virus Venus reporter expression, fluorescence; hit rate 0.46% among 330,000; Potency, µM (doses to about 36.5 µM), most hits filed as inhibitors; AID 720580; calls by dose curve; tested in A549 cells; note: nearly all actives have a fitted effect of over 30% in size
HCMV inh: inhibitors of human cytomegalovirus. AID 1259415. activity change, negative = inhibition, % at 57.5 µM. hit rate 4.5% among 410,000. HFF cells, HCMV-luciferase reporter, 72 h; stronger effect = lower value; in the data active = activity change below about -60%; inconclusive = no clear call, values can overlap the other calls; inactive = above about -39%
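Compounds were evaluated in HFFs infected with an HCMV luciferase reporter virus (MOI 1 PFU/cell). Luciferase in lysates collected 72 h post infection served as the replication measure.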
FMDV antiviral: blocks foot and mouth disease virus; hit rate 1.2% among 410,000; Potency, µM (doses to about 57.9 µM), most hits filed as inhibitors; AID 1159524; FMDV antiviral cell-based qHTS; calls by dose curve; tested in HEK293T cells; note: read-out not given here; nearly all actives have a fitted effect of over 45% in size
MARV entry inh: Marburg virus entry inhibition | AID 540276 | Marburg virus pseudotyped entry inhibition, cell reporter | hit rate 1.8% among 300,000 | Potency, µM (top dose mostly 37.8 µM), actives largely listed as inhibitors; calls by dose curve; tested in HEK293 cells
Vaccinia mCherry: inhibitors of vaccinia virus infection (mCherry reporter signal). hit rate 0.63% among 310,000. Vaccinia virus mCherry reporter infection, fluorescence. AID 720579. Potency, µM (highest dose often 36.5 µM), usual class: inhibitors; calls by dose curve; tested in A549 cells; note: nearly all actives have a fitted effect of over 35% in size
Lassa entry inh: inhibitors of Lassa virus binding or cell entry; Lassa virus pseudotype entry inhibition, cell reporter; Potency, µM (top dose mostly 37.9 µM), hits mostly inhibitors; hit rate 1.2% among 300,000; calls by dose curve; tested in HEK293 cells; note: nearly all actives have a fitted effect of over 50% in size
A number is an active result; n = inactive; u = inconclusive; x = not tested or not shown; + = active, no number; [ ] = remark or other dose.

SMILES | VACV Venus inh | HCMV inh | FMDV antiviral | MARV entry inh | Vaccinia mCherry | Lassa entry inh
Cn1cnc([N+](=O)[O-])c1Sc1ccc([N+](=O)[O-])cc1 | n | n | 22µM | u | n | n
CC(=O)c1c(C)[nH]c(C(=O)COc2cc(C)cc(C)c2)c1C | x | -62 | n | u | x | n
CN(C)c1ccc(N=Cc2ccnc3ccccc23)cc1 | n | x | x | x | n | x
CCC1=C(OC(=O)N(CC)CC)N2C(=O)OC(=NCc3ccccc3)[C@]2(C)[C@H]2C1=CC[C@H]1C(=O)N(c3ccccc3)C(=O)[C@H]12 | n | n | n | x | n | x
Cn1c(=O)n(C)c2cc([N+](=O)[O-])c(N3CCN(C(=O)c4ccccc4)CC3)cc21 | n | n | n | u | n | n
Cc1ccc(C)c(NC(=O)CN2C(=O)c3cccc4cccc2c34)c1 | u | n | n | n | n | n
O=c1c(C=NCCN2CCNCC2)c(O)n(C2CCCCC2)c(=O)n1C1CCCCC1 | n | x | n | 20.6µM | n | n
COc1ccc(-c2cc(C(F)(F)F)n3nc(C(=O)Nc4cc(Cl)cc(Cl)c4)cc3n2)cc1 | n | n | n | n | n | n
O=C(N/N=C(\Cc1ncc[nH]1)c1ccccc1)c1cccnc1 | u | u | n | u | 11.2µM | u
O=C(Nc1ccc2nc3n(c(=O)c2c1)CCCC3)c1cc([N+](=O)[O-])ccc1F | n | x | 20µM | 7.1µM | n | 3.3µM
Cc1ccc(S(=O)(=O)N2CCN(CC(=O)Nc3ccccc3Cl)CC2)cc1 | x | n | n | x | x | x
N#CCSc1nc(Nc2ccc3c(c2)OCO3)c2ccccc2n1 | x | -63 | 22µM | u | x | n
Cc1csc(NC(=O)CSc2nnc(-c3ccc(S(=O)(=O)N4CCCC4)cc3)o2)n1 | 4.5µM | n | n | n | 3.2µM | n
Cc1nc2ccccc2c(=O)n1/N=C/c1cn[nH]c1-c1ccccc1 | n | n | n | n | n | u
CCOc1ccc(NC(=O)c2nc(S(=O)(=O)Cc3ccccc3C)ncc2Cl)cc1 | n | x | x | x | n | x
COc1ccc(CCNC(=O)CCc2cn(Cc3ccc(C)cc3)c3ccccc23)c(OC)c1OC | n | u | n | x | n | n
c1cncc(-c2nc(-c3ccco3)cs2)c1 | n | n | n | n | n | n
CSCCC1c2cccn2-c2ccccc2N1C=Nc1c(C)cccc1C (stereo not given) | x | n | x | x | x | x
CCN1C(=O)[C@H]2[C@H]3[C@H](O)[C@H](O)C/C(=N\NC(=O)OCc4ccccc4)[C@@H]3CC[C@H]2C1=O | x | x | x | n | x | x
Cc1nc(SCC(=O)N2CCN(c3ccccc3)CC2)c2oc3ccccc3c2n1 | n | n | 25.1µM | n | x | u
COc1ccc(-c2n[nH]c(C)c2-c2ccc(Cl)cc2)c(O)c1 | u | u | u | n | x | u
O=C(CSc1nnc(-c2ccncc2)n1Cc1ccco1)Nc1ccccc1Cl | n | n | n | n | n | n
CCOc1ccccc1CNC(=O)CCc1cn(C)c2ccccc12 | n | n | n | 6.31µM | n | n
CCCSc1nc2c(cnn2-c2ccccc2)c(=O)n1N | n[7.34 µM] | n | n | u | n[7.34 µM] | 8.9µM
COc1cc(-c2cc(C)c3cccc(OC)c3n2)cc2c1OCCN(C(=O)Cn1nc(C)cc1C)C2 | n | x | n | x | n | x
SMILES | VACV Venus inh | HCMV inh | FMDV antiviral | MARV entry inh | Vaccinia mCherry | Lassa entry inh
COc1ccccc1C(=O)NC(C)c1cccc2ccccc12 (stereo not given) | n | n | n | u | n | n
N=C1Sc2ccccc2C2=NCCCN12 | x | x | x | 1.6µM | x | x
Cc1cc(C(C)(C)C)c(O)c(C)c1CC1=NCCN1 | n | n | n | 15.8µM | n | n
CNS(=O)(=O)c1cn(CC(=O)Nc2cccc(C(F)(F)F)c2)cc1S(=O)(=O)NC | n | + | n | x | n | n
COC(=O)[C@@H](O)CC[C@@H](C)Cc1c(OC)c(OC)c(C)c(OC)c1OC | x | x | x | n | x | x
COC(=O)C1=C(C(=O)OC)SC2(S1)C(C(=O)OC)=C(C(=O)OC)SC1=C2c2cc(C)cc(C)c2NC1(C)C | n | n | n | n | n | u
O=[N+]([O-])c1cc(S(=O)(=O)Oc2ccccc2)ccc1Cl | u | -89 | u | u | u | u
C=CCn1c(SCC(=O)Nc2ccc(F)cc2)nc2ccccc2c1=O | x | n | n | x | x | x
CCc1nn2c(=O)c(F)c(N3CCNCC3)nc2s1 | x | -104.6 | n | x | x | x
COc1ccc(-c2csc3ncnc(N4CCN(Cc5ccccc5)CC4)c23)cc1 | n | -89 | 22µM | n | n | n
O=S(=O)(c1cccc(Cl)c1)n1c(/C=C/c2ccccc2Cl)nc2ccccc21 | n | n | n | x | n | u

Bioassay records (PubChem BioAssay)
